# Measurements from PubChem BioAssay.
# Values joined by “and” are separate entries in the source; they are usually repeats but may differ in a detail not shown here. Equal entries are not always repeated. Active and inactive are the calls of the source. Cut-off read from the data, not from the text of the source, unless noted: active = parasite load remaining mostly below about 12% (no sharp cut-off); inactive = mostly above about 10%. Bridge positions count the residues as written; N and C are the ends. Square brackets hold non-standard residues; d marks the D form. Peptide text beside a SMILES is read from it. * marks the point of attachment. Heptanoyl(6-Me) = CC(C)CCCCC(=O)*; Orn = NCCC[CH](N)C(=O)O; Dab = NCC[CH](N)C(=O)O
# How the values were obtained:
# [1] = liver-stage malaria parasite growth inhibition, primary screen, cell-based, HepG2, luciferase luminescence, HepG2 viability (AID 624349);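 note: 100% = mean of DMSO negative control wells on the same plate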; details: P. berghei liver stage in HepG2, luciferase luminescence, concentration not given here; parasite load remaining: stronger effect = lower value; viability: measured here: HepG2 viability without parasites
# [2] = differential killing of epithelial or mesenchymal cells, primary screen, imaging, PC-3E GFP, TEM4-18 mCherry, co-culture (AID 1345086;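 active = compounds killing one labelled cell type while sparing the other, by normalised counts and ratio limits, not self-fluorescent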;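 for all read-outs here: cells exposed to compound for 72 h before imaging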;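 for red/green cell ratio (normalised): normalised mesenchymal count divided by normalised epithelial count so high means epithelial killing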); details: imaging cell counts, at 1 µM; for red/green cell ratio (normalised): actives lie on both sides, counts scaled to control wells, 1 = unselective
# [3] = sensitizers of A549 cells to miR-34 induction, primary screen, imaging, A549 dox-inducible miR-34, nuclei and caspase counts (AID 1347080;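 active = compounds whose cell count with miR-34 switched on is under 0.7 times the count with it off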); details: A549 miR-34 inducible, Hoechst nuclei count, 48 h
# [4] = hESC survival regulators, cell-based (AID 493140; call rule not given here;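 note: cells exposed to compounds for four days before counting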); details: human embryonic stem cell survival screen; stronger effect = higher value
# [5] = measured here: epithelial PC-3E GFP cell survival
# [6] = measured here: mesenchymal TEM4-18 mCherry cell survival
# [7] = stronger effect = lower value, cell number ratio, induced over uninduced
# [8] = measured here: relative caspase fold change +Dox/-Dox
# [9] = measured here: total cells with miR-34 induction, stronger effect = lower value
# [10] = measured here: total cells without miR-34 induction
SMILES,parasite load remaining [1],viability [1],red/green cell ratio (normalised) [2],"normalised cell number [2, 5]","normalised cell number [2, 6]","fold change [3, 7]","fold change [3, 8]","cell count [3, 9]","cell count [3, 10]",survival [4]
O=C(OC[C@H]1O[C@H](OC(=O)c2cc(O)c(O)c(OC(=O)c3cc(O)c(O)c(O)c3)c2)[C@H](OC(=O)c2cc(O)c(O)c(OC(=O)c3cc(O)c(O)c(O)c3)c2)[C@@H](OC(=O)c2cc(O)c(O)c(OC(=O)c3cc(O)c(O)c(O)c3)c2)[C@@H]1OC(=O)c1cc(O)c(O)c(OC(=O)c2cc(O)c(O)c(O)c2)c1)c1cc(O)c(O)c(OC(=O)c2cc(O)c(O)c(O)c2)c1,58.2% (inactive) and 73.8% (inactive),119% and 101%,1.23 (inactive),1.24,1.52,0.602 (active),1.46,4260,7070,–
CC(C)CC1NC(=O)C(CCCN)NC(=O)C(C(C)C)NC(=O)C(Cc2ccc(O)cc2)NC(=O)C(CCC(=O)O)NC(=O)C(CC(=O)O)NC(=O)C(Cc2ccccc2)NC(=O)C(Cc2ccccc2)NC(=O)C2CCCN2C(=O)C(Cc2ccccc2)NC1=O (configuration not stated) (cyclo(DEYV[Orn]LFPFF); configuration not given here),7.69% (inactive) and 0.08% (inactive),49.2% and 36.8%,0.75 (inactive),0.47,0.35,1.12 (inactive),0.824,1510,1350,–
CO/N=C(\C(=O)NC1C(=O)N2C(C(=O)OCOC(=O)C(C)(C)C)=C(/C=C\c3scnc3C)CSC12)c1csc(N)n1 (configuration not stated),101% (inactive) and 42.8% (inactive),81.5% and 105%,0.92 (inactive),1.21,1.12,0.904 (inactive),4.33,11600,12800,–
CCCC[C@@H](CC)COC(=O)c1ccccc1O,49.2% (inactive),118%,0.88 (inactive),1.19,1.04,0.858 (inactive),1.6,11400,13300,–
NCC1CCCCC1CC(=O)O (configuration not stated),148% (inactive) and 51.6% (inactive),89.1% and 119%,0.8 (inactive),1.27,1.02,0.945 (inactive),5.86,12000,12700,–
COc1cc([C@@H]2c3cc4c(cc3C(O[C@@H]3O[C@@H]5CO[C@@H](c6cccs6)OC5[C@H](O)[C@H]3O)C3COC(=O)[C@@H]32)OCO4)cc(OC)c1O (some centres not stated),111% (inactive) and 83.3% (inactive),75.6% and 112%,1.33 (inactive),0.27,0.36,0.795 (inactive),3.39,3270,4110,–
N[C@H](Cc1cc(I)c(Oc2ccc(O)c(I)c2)c(I)c1)C(=O)O,45.9% (inactive),99.9%,0.97 (inactive),1.02,0.99,0.92 (inactive),1.64,11400,12400,–
CC(C)CCCC(C)[C@H]1CCC2C3CC=C4C[C@@H](O)CC[C@]4(C)C3CC[C@@]21C (some centres not stated),39.9% (inactive),101%,1.04 (inactive),1.14,1.19,0.96 (inactive),2.49,12300,12900,–
CC(=O)OC1CCC2C3CCc4cc(O)ccc4C3CCC12C (configuration not stated),37.6% (inactive) and 33.6% (inactive),66.8% and 98%,0.88 (inactive),1.2,1.05,0.907 (inactive),3.29,8630,9520,–
CC1(C)O[C@@H]2CC3C4C[C@H](F)C5=CC(=O)C=C[C@]5(C)[C@@]4(F)[C@@H](O)C[C@]3(C)[C@]2(C(=O)CO)O1 (some centres not stated),74.8% (inactive),92.9%,1.12 (inactive),1.2,1.35,0.898 (inactive),0.891,7030,7830,–
CC1=C(C(=O)O)N2C(=O)[C@@H](NC(=O)[C@H](N)C3=CCC=CC3)C2SC1 (some centres not stated),74.8% (inactive) and 68.7% (inactive),77.3% and 102%,1 (inactive),1.13,1.14,0.89 (inactive),4.9,11000,12400,–
CCc1cc(Cl)c(OC)c(C(=O)NCC2CCCN2CC)c1O (configuration not stated),–,–,0.67 (inactive),1.29,0.86,0.847 (inactive),0.822,7250,8550,1.5 (inactive)
CO/N=C(/C(=O)N[C@@H]1C(=O)N2C(C(=O)O)=C(CSc3nc(=O)c(O)nn3C)CS[C@H]12)c1csc(N)n1,147% (inactive) and 79.9% (inactive) and 62.4% (inactive),82.1% and 106% and 101%,1.22 (inactive),1.02,1.24,0.888 (inactive),3.26,11700,13200,–
CCC(C)C1NC(=O)C(CCN)NC(=O)C(NC(=O)C(CCN)NC(=O)C(NC(=O)C(CCN)NC(=O)CCCCC(C)C)C(C)O)CCNC(=O)C(C(C)O)NC(=O)C(CCN)NC(=O)C(CCN)NC(=O)C(C(C)CC)NC1=O (configuration not stated) ({Heptanoyl(6-Me)}-[Dab]T[Dab][Dab][Dab]II[Dab][Dab]T; lactam 4-C; configuration not given here),49.5% (inactive),98.1%,0.79 (inactive),1.14,0.9,0.901 (inactive),3.33,12400,13800,–
OC[C@@H](O)C(O[C@@H]1O[C@H](CO)[C@H](O)[C@H](O)[C@H]1O)[C@H](O)[C@@H](O)CO (some centres not stated),63.4% (inactive),99.9%,1.21 (inactive),0.87,1.06,0.87 (inactive),4.32,11300,13000,–
CC(=O)Nc1cc2ccccc2oc1=O,90.5% (inactive),77.8%,0.74 (inactive),1.29,0.95,0.955 (inactive),0.792,8640,9040,3.5 (inactive)
NC(Cc1c[nH]c2ccccc12)C(=O)O (configuration not stated),149% (inactive) and 37.9% (inactive),72.8% and 89.5%,1.24 (inactive),0.98,1.22,0.933 (inactive),2.24,11800,12700,–
C[N+](C)(C)CCOP(=O)([O-])OP(=O)(O)OC[C@H]1OC(n2ccc(N)nc2=O)[C@H](O)[C@@H]1O (some centres not stated),169% (inactive) and 55.3% (inactive),92.4% and 97.3%,1.29 (inactive),0.95,1.22,0.9 (inactive),4.71,12600,14000,–
